According to the supplement of paper PMC10849652:
About 8,800 targets were measured; listed, in parts, are those with a hit and a random draw of the rest. About 0.5% of all pairs of compound and target were hits. Values without a mark were called inactive.

compound: CCCS(=O)(=O)Nc1ccc(F)c(C(=O)c2c[nH]c3ncc(-c4ccc(Cl)cc4)cc23)c1F [vemurafenib]; assay: log2 fold change, soluble protein after heating vs DMSO (PISA); higher = thermal stabilisation; K562 lysate, 10 uM; active = over 0.2 and 3.5 SD of the protein, either way, in both replicates (recomputed)
How it was run: (§1)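 Values give the log-two fold change in thermal stability against solvent controls, from duplicates. Crude K562 extract at 1 mg/mL protein, made by dounce homogenisation in PBS pH 7.4 with 1 mM MgCl2, was treated with 10 μM compound for 30 min. After 3 min heating across 48°C-58°C, aliquots were pooled, adjusted to 0.5% NP-40 at 4°C and centrifuged at 21,000xg for 90 min. The supernatant was measured by TMTpro 16plex LC-MS/MS with channel sums equalised.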

Chain of UniProt Q9Y570 (Q9Y570 whole entry, looked up): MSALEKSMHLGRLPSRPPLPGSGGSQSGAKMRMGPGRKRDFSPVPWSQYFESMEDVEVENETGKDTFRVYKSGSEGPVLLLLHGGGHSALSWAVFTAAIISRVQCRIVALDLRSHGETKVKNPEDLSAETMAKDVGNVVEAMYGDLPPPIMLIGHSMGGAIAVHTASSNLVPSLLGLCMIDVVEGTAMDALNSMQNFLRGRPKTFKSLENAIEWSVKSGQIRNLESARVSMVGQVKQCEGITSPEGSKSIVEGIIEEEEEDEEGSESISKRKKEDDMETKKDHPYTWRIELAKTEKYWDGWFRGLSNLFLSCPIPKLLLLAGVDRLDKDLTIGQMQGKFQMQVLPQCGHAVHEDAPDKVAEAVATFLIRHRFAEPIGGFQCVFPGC
Chain of UniProt Q16816 (Q16816 whole entry, looked up): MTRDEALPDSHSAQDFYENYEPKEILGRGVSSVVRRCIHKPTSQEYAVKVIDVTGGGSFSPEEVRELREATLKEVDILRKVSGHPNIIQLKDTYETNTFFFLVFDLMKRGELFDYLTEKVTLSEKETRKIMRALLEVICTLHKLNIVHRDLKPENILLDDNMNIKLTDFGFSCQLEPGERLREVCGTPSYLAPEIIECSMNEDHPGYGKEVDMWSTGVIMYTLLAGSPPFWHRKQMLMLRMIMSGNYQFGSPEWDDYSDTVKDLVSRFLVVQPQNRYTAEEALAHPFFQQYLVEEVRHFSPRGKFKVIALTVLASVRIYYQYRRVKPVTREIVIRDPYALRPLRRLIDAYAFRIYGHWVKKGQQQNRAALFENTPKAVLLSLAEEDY
Chain of UniProt P53350 (P53350 whole entry, looked up): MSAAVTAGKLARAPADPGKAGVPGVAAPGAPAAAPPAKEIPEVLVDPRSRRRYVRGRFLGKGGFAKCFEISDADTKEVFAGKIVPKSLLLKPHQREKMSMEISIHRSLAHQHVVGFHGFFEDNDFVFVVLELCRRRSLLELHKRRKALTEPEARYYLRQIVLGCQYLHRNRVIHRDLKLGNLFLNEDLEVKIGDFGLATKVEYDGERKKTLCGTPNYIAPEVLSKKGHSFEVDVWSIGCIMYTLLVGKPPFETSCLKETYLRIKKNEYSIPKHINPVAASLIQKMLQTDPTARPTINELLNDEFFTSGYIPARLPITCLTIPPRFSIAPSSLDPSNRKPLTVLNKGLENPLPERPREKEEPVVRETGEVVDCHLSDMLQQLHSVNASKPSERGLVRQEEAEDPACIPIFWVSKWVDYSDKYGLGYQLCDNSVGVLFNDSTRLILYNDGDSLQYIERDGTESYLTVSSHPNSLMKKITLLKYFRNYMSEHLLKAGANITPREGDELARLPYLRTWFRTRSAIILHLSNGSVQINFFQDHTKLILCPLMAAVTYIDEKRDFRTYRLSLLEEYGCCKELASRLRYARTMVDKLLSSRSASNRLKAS
Chain of UniProt O00329 (O00329 whole entry, looked up): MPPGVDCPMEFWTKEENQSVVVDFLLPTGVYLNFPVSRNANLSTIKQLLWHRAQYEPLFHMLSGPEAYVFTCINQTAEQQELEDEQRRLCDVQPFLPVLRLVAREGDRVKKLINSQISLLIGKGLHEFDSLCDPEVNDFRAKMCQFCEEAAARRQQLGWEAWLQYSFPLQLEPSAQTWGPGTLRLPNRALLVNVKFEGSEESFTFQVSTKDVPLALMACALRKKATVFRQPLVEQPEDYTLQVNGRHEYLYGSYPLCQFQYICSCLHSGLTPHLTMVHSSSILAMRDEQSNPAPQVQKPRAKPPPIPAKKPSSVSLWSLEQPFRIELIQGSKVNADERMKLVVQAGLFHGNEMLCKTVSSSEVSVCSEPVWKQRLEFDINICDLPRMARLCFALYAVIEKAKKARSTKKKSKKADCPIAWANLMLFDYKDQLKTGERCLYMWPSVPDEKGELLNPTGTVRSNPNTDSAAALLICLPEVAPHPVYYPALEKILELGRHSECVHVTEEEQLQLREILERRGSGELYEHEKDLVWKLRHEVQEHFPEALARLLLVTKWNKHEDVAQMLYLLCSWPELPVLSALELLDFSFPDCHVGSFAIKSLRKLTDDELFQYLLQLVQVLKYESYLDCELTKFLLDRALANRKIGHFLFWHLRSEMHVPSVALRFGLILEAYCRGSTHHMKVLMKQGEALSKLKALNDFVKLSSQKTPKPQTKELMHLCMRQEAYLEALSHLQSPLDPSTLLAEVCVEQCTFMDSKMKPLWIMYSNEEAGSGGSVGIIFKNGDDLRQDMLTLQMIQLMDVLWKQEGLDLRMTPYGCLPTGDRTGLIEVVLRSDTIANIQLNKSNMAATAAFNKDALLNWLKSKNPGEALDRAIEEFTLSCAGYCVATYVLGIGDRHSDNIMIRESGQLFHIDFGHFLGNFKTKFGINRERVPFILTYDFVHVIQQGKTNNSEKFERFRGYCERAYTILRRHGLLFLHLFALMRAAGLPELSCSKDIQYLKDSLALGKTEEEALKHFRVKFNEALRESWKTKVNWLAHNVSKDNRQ
Chain of UniProt Q96LW4 (Q96LW4 whole entry, looked up): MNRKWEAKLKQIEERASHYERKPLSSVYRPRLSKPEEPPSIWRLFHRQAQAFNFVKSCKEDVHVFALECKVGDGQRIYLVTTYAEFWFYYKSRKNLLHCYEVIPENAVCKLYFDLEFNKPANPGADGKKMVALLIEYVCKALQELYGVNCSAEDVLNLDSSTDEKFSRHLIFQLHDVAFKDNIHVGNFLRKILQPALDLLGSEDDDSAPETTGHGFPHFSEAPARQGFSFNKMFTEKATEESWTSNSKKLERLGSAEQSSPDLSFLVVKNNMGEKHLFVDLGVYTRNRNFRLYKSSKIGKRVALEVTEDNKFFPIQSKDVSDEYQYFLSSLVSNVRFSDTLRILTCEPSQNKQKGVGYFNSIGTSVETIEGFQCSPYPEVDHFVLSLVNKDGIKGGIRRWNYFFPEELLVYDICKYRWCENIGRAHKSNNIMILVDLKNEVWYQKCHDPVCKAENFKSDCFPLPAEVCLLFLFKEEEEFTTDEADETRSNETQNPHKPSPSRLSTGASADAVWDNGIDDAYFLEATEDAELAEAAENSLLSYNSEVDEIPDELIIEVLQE
Chain of UniProt P78364 (P78364 whole entry, looked up): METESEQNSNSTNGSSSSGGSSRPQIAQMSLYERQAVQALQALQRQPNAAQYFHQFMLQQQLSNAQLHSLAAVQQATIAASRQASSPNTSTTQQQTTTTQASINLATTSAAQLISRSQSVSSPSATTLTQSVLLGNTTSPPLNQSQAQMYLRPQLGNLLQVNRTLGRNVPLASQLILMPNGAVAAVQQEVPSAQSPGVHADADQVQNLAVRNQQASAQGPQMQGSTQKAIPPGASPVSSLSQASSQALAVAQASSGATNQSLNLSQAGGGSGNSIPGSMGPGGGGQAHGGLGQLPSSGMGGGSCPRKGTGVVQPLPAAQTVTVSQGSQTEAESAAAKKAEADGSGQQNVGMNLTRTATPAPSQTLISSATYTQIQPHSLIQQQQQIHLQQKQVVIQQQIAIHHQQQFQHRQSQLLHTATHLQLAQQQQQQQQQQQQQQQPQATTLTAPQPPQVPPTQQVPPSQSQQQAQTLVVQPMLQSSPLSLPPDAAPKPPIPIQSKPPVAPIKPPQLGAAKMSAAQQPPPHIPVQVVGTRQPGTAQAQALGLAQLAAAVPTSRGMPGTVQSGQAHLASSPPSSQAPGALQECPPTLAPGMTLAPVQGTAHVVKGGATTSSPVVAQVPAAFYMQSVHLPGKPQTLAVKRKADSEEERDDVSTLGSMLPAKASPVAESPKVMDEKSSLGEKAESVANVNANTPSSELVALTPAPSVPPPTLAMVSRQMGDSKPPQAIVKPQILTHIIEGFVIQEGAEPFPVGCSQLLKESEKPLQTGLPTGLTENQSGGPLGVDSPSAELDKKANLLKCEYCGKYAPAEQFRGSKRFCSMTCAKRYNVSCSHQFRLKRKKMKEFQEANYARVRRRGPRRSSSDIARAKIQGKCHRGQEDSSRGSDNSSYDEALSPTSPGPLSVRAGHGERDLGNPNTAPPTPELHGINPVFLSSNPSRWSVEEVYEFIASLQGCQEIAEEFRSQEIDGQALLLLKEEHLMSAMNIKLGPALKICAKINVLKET
Chain of UniProt Q05397 (Q05397 whole entry, looked up): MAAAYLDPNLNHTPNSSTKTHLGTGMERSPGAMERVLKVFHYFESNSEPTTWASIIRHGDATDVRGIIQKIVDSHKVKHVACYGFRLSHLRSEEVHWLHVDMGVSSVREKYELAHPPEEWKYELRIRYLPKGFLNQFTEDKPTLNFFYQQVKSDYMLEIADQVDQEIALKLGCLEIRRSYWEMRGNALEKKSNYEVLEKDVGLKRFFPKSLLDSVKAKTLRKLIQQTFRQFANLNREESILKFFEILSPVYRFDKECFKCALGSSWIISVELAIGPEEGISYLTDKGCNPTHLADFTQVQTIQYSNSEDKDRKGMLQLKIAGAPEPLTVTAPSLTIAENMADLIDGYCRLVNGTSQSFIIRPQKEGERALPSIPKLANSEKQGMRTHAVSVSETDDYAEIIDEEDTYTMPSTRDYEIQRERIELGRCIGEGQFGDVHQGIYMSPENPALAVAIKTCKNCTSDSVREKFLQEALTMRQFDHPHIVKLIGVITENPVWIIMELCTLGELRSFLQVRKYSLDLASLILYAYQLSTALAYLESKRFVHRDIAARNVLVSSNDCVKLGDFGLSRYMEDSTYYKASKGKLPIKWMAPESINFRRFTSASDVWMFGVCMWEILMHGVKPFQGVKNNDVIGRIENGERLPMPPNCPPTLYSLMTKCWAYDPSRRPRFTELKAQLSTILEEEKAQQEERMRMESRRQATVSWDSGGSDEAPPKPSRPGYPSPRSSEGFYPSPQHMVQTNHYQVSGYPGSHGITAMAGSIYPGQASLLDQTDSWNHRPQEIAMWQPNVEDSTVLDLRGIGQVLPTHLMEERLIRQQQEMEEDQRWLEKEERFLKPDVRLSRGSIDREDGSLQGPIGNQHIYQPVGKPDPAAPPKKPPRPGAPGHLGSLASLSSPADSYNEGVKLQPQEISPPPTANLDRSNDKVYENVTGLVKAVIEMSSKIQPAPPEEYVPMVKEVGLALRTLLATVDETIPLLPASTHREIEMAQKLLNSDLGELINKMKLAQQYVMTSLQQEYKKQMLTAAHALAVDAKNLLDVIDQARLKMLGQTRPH

Target | log2 fold change
PEX2 (UniProt P28328) | 0.079
PIM1 isoform 2 (UniProt P11309) | -0.061
PHC1 (UniProt P78364) | 0.042
PPP2R5C isoform 2 (UniProt Q13362) | 0.014
PFN3 (UniProt P60673) | 0.059
PPIC (UniProt P45877) | -0.009
PNPLA4 (UniProt P41247) | 0.098
PMS1 (UniProt P54277) | 0.037
PHKG1 isoform 2 (UniProt Q16816) | -0.197
PIK3CG (UniProt P48736) | 0.028
PLK1 (UniProt P53350) | 0.053
PIK3CD (UniProt O00329) | -0.094
PRR4 (UniProt Q16378) | 0.367
PIAS2 (UniProt O75928) | -0.263
PDE4DIP (UniProt E9PS60) | -0.014
POLR2M (UniProt Q6EEV4) | 0.117
PCLAF (UniProt Q15004) | -0.016
PCBP2 (UniProt F8W0G4) | 0.121
PRIMPOL (UniProt Q96LW4) | -0.02

compound: CCCS(=O)(=O)Nc1ccc(F)c(C(=O)c2c[nH]c3ncc(Cl)cc23)c1F; assay: as above
How it was run: as §1

Target | log2 fold change
PFN1 (UniProt I3L3D5) | -0.142
PCBP2 (UniProt F8VRH0) | -0.035
PEX2 (UniProt P28328) | -0.047
PHGDH, A0A286YFE1 | 0.158
PREP (UniProt H0Y5Y0) | 0.019
PFN3 (UniProt P60673) | 0
PRG4 (UniProt Q92954) | -0.038
POM121C (UniProt A8CG34) | -0.037
PTK2 isoform 2 (UniProt Q05397) | -0.101
PPP1R11 (UniProt O60927) | 0.069
PHKG1 isoform 2 (UniProt Q16816) | -0.037
PPME1 (UniProt Q9Y570) | -0.042
PLK1 (UniProt P53350) | -0.009
PIK3CD (UniProt O00329) | 0.005
PRR4 (UniProt Q16378) | 0.038
PRADC1 (UniProt Q9BSG0) | 0.011
PIP5K1A (UniProt Q99755) | 0.029
POLR2M (UniProt Q6EEV4) | -0.043

compound: CCN(CCCOc1ccc2c(Nc3cc(CC(=O)Nc4cccc(F)c4)[nH]n3)ncnc2c1)CCOP(=O)(O)O [barasertib]; assay: as above
How it was run: as §1

Target | log2 fold change
PFN1 (UniProt I3L3D5) | 0.241
PEX2 (UniProt P28328) | 0.174
PLXND1 (UniProt Q9Y4D7) | 0.045
PIM1 isoform 2 (UniProt P11309) | 0.139
PHC1 (UniProt P78364) | 0.034
PHGDH, A0A286YFE1 | 0.364
PPP2R5C isoform 2 (UniProt Q13362) | -0.267
PRG4 (UniProt Q92954) | 0.332
PPIC (UniProt P45877) | 0.203
POM121C (UniProt A8CG34) | 0.201
PTK2 isoform 2 (UniProt Q05397) | 0.05
PMS1 (UniProt P54277) | 0.193
PPP1R11 (UniProt O60927) | -0.04
PPME1 (UniProt Q9Y570) | 0.026
PIK3CG (UniProt P48736) | 0.046
PLK1 (UniProt P53350) | 0.003
PIK3CD (UniProt O00329) | -0.046
PTMA isoform 2 (UniProt P06454) | -0.09
PRADC1 (UniProt Q9BSG0) | -0.509 (active)
PIP5K1A (UniProt Q99755) | 0.108
PYGO2 (UniProt Q9BRQ0) | 0.036
POLR2M (UniProt Q6EEV4) | 0.176
PCLAF (UniProt Q15004) | -0.068
PCBP2 (UniProt F8W0G4) | 0.035
PRIMPOL (UniProt Q96LW4) | -0.083

compound: CC[C@@H]1C(=O)N(C)c2cnc(Nc3ccc(C(=O)NC4CCN(C)CC4)cc3OC)nc2N1C1CCCC1; assay: as above
How it was run: as §1

Target | log2 fold change
PFN1 (UniProt I3L3D5) | -0.01
PIM1 isoform 2 (UniProt P11309) | 0.002
PHC1 (UniProt P78364) | 0.097
PECR (UniProt Q9BY49) | 0.023
POLR2F (UniProt U3KPV3) | 0.13
PFN3 (UniProt P60673) | 0.112
PNPLA4 (UniProt P41247) | 0.002
PTK2 isoform 2 (UniProt Q05397) | -0.076
PMS1 (UniProt P54277) | 0.019
PPP1R11 (UniProt O60927) | 0.153
PHKG1 isoform 2 (UniProt Q16816) | -0.062
PPME1 (UniProt Q9Y570) | 0.104
PIK3CG (UniProt P48736) | 0.004
PRR4 (UniProt Q16378) | -0.21
PIAS2 (UniProt O75928) | -0.026
PDE4DIP (UniProt E9PS60) | 0.017
PHOSPHO2 (UniProt C9JD35) | -0.432
PYGO2 (UniProt Q9BRQ0) | -0.106
POLR2M (UniProt Q6EEV4) | 0.032
PCLAF (UniProt Q15004) | 0.057
PCBP2 (UniProt F8W0G4) | -0.253
PRIMPOL (UniProt Q96LW4) | -0.095
